34 molecules from PubChem BioAssay (Tox21) can be followed below.

“And” between values parts separate entries of the source, which are not always exact repeats. Equal values may be shown once. Inconclusive results are not listed. A number with no mark means an inactive call. The source made the active and inactive calls. Calls come from the whole dose curve; as a rule, active = well fitted cell-killing curve with a large enough effect in the repeat runs; inconclusive = weak or mixed curves; inactive = flat fitted curve, though single readings scatter.
% is set by controls: 0 for no effect and ±100 for the full control effect; potency is the fitted concentration of half-maximal effect.

This experiment can be described thus: qHTS RealTime-Glo MT Cell Viability Assay in HepG2 cells - 24 hour (AID 1224867). Note: nearly all actives have a fitted effect of over 50% in size. As to conditions: RealTime-Glo luminescence; series mostly up to 76.8 µM; activity change, negative = cytotoxicity: at the top concentration. A digest of the protocol: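 Viability was tracked continuously by NanoLuc luminescence from prosubstrate reduced by living HepG2 cells, at successive time points over 40 h of compound exposure. Cells with reagent were preincubated 5 h at 37 °C before compound addition.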
In the case of `COP(=S)(OC)Oc1nc(Cl)c(Cl)cc1Cl`, the “activity change, negative = cytotoxicity” value is -2.06%.

Take `[O-][Cl+3]([O-])([O-])O`: the “activity change, negative = cytotoxicity” value is 1.03%.

On to `CCCCC/C=C\C/C=C\C/C=C\C/C=C\CCCC(=O)NCC(=O)O`, for which the “activity change, negative = cytotoxicity” value is 0.584% [at 35.3 µM].

Take `c1ccc(Nc2ccc(Nc3ccccc3)cc2)cc1`: the “activity change, negative = cytotoxicity” value was -19.9%.

Turning to `O=Cc1ccccc1`, the “activity change, negative = cytotoxicity” value was 2.24%.

For the molecule `N#CC(C#N)=NNc1cccc(Cl)c1`, the Potency is 19.5 µM (active).

On to `CC[C@H](C)[C@H]1O[C@]2(C=C[C@@H]1C)C[C@@H]1C[C@@H](C/C=C(\C)[C@@H](O[C@H]3C[C@H](OC)[C@@H](O[C@H]4C[C@H](OC)[C@@H](NC)[C@H](C)O4)[C@H](C)O3)[C@@H](C)/C=C/C=C3\CO[C@@H]4[C@H](O)C(C)=C[C@@H](C(=O)O1)[C@]34O)O2`, for which the Potency is 9.77 µM (active).

As for `Nc1cc(Cl)ccc1Cl`, the “activity change, negative = cytotoxicity” value is -0.505%.

On to `BrCC(Br)(Br)Br`, for which the “activity change, negative = cytotoxicity” value is -10.6%.

With `CCC(OC(C)=O)C(CC(C)NC)(c1ccccc1)c1ccccc1` (centres undefined), the Potency was 62.2 µM (active).

As for `O=C1C2(Cl)C3(Cl)C4(Cl)C(Cl)(Cl)C5(Cl)C3(Cl)C1(Cl)C5(Cl)C24Cl` (centres undefined), the Potency is 42.9 µM (active) and 46.9 µM (active).

Turning to `CSC(C)(C)/C=N/O`, the “activity change, negative = cytotoxicity” value is 2.1%.

Consider `NC(=O)C(Cl)Cl`, for which the “activity change, negative = cytotoxicity” value was 0.258%.

For the molecule `CN(C)CCc1c[nH]c2ccccc12`, the “activity change, negative = cytotoxicity” value is -2.39%.

As to `CCCCn1cc[n+](C)c1` (tested in a mixture with another compound), the “activity change, negative = cytotoxicity” value is -0.67%.

With `CCC(C)c1cccc(C(C)CC)c1O` (centres undefined), the “activity change, negative = cytotoxicity” value was -10.8%.

As to `Fc1ccc(C(OCCN2CCN(CCCc3ccccc3)CC2)c2ccc(F)cc2)cc1`, the Potency was 23.9 µM (active).

With `CCN(CC)CCN1C(=O)CN=C(c2ccccc2F)c2cc(Cl)ccc21`, the “activity change, negative = cytotoxicity” value was -2.68% [at 35.3 µM].

`Nc1ccccc1-c1ccccc1`: the “activity change, negative = cytotoxicity” value is -0.401%.

`O=[N+]([O-])c1cc(C(F)(F)F)c(Cl)c([N+](=O)[O-])c1Nc1ncc(C(F)(F)F)cc1Cl`: the Potency is 21.9 µM (active).

In the case of `CCCCn1cc[n+](C)c1.[Cl][Fe-]([Cl])([Cl])[Cl]`, the “activity change, negative = cytotoxicity” value was -0.579%.

`Nc1nc(N)nc(Cl)n1`: the “activity change, negative = cytotoxicity” value is 1.56%.

In the case of `Oc1cccc(Cl)c1Cl`, the “activity change, negative = cytotoxicity” value was 0.0465%.

Regarding `Brc1cccc(-c2ccccc2)c1`, the “activity change, negative = cytotoxicity” value was 0.132%.

Consider `CCCCCON=O`, for which the “activity change, negative = cytotoxicity” value was -2.59%.

With `CC(=O)C(Cl)C(=O)N(C)C` (centres undefined), the “activity change, negative = cytotoxicity” value is -2.54%.

For the molecule `COc1ccc2[nH]cc(CCN(C(C)C)C(C)C)c2c1`, the “activity change, negative = cytotoxicity” value was -3.53%.

Consider `Cc1ccn2nc(S(=O)(=O)Nc3c(F)cccc3F)nc2n1`, for which the “activity change, negative = cytotoxicity” value is 0.324%.

Consider `COC(=O)C(C)N(C(=O)c1ccco1)c1c(C)cccc1C` (centres undefined), for which the “activity change, negative = cytotoxicity” value is -1.66%.

Consider `CN1CCc2cc(Cl)c(O)cc2[C@H]2c3ccccc3CC[C@@H]21`, for which the “activity change, negative = cytotoxicity” value is -6.24% [at 35.3 µM].

In the case of `O=c1c2ccccc2c(=O)c2c1cc(Cl)c1[nH]c3c([nH]c12)c(Cl)cc1c(=O)c2ccccc2c(=O)c13`, the “activity change, negative = cytotoxicity” value is -10.6%.

On to `N#CSCc1ccccc1`, for which the “activity change, negative = cytotoxicity” value was -3.72%.

Consider `ClC1=C(Cl)[C@]2(Cl)[C@H]3[C@H]([C@@H]4C=C[C@H]3C4)[C@@]1(Cl)C2(Cl)Cl`, for which the Potency was 54.9 µM (active).

On to `CN(C)C(=S)SSC(=S)N(C)C`, for which the Potency is 54.2 µM (active) and 436 nM (active) and 379 nM (active).
